Measured values from the supplement of paper PMC6897291.

System: U-2932
Assay: growth inhibition by drug alone (1 - RLU/untreated control) (fraction); higher = stronger inhibition
Conditions: 177Lu-lilotomab satetraxetan 0 ug/ml
Experimental: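 U-2932 ABC-DLBCL cells were pretreated or not for 18 h with 1 ug/ml 177Lu-lilotomab satetraxetan (600 MBq/mg), washed and seeded (3000 cells/well) on 384-well plates pre-printed with the Selleck Cambridge Cancer Compound library. Viability was read by RealTime-Glo luminescence on days 3-6 after seeding. Effect = 1 - RLU/mean RLU of the 48 untreated no-drug control wells per plate; Bliss score = (M-E)/(1-Fa), with E the expected Bliss-additive effect.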

SMILES | growth inhibition by drug alone (10 nM, time (day): 3) | growth inhibition by drug alone (10 nM, time (day): 4) | growth inhibition by drug alone (10 nM, time (day): 5) | growth inhibition by drug alone (10 nM, time (day): 6) | growth inhibition by drug alone (1000 nM, time (day): 3) | growth inhibition by drug alone (1000 nM, time (day): 4) | growth inhibition by drug alone (1000 nM, time (day): 5) | growth inhibition by drug alone (1000 nM, time (day): 6)
CCOc1cc2ncc(C#N)c(Nc3ccc(OCc4ccccn4)c(Cl)c3)c2cc1NC(=O)/C=C/CN(C)C [Neratinib (HKI-272)] | -0.0556 | -0.0442 | -0.0146 | 0.0157 | -0.0267 | -0.00012 | -0.0352 | -0.0269
CCc1ccc(CCOc2ccc(CC3SC(=O)NC3=O)cc2)nc1 (stereo not given) [Pioglitazone (Actos)] | -0.11 | -0.125 | -0.103 | -0.0806 | -0.0965 | -0.0693 | -0.0516 | 0.0915
CC(C)c1ccc(Cn2ccc3c4c(N)nc(NC5CC5)nc4ccc32)cc1 | 0.155 | 0.138 | 0.0759 | 0.0356 | 0.976 | 0.977 | 0.982 | 0.985
CCCCCCCc1ccc(CCc2cccc(O)c2C(=O)O)cc1 | -0.00199 | -0.0102 | -0.0455 | -0.106 | 0.0439 | 0.0243 | -0.0103 | 0.0409
O=C(NCCCNc1nc(Nc2cccc(NC(=O)N3CCCC3)c2)ncc1I)c1cccs1 | 0.201 | 0.14 | 0.0194 | 0.047 | 0.0736 | 0.137 | 0.35 | 0.462
